High-throughput results deposited in PubChem by National Center for Advancing Translational Sciences (NCATS).
NS1 inh – qHTS Assay for Inhibitors of Influenza NS1 Protein Function; Potency, µM (top dose mostly 46.1 µM), without a hit: at the top dose activity, positive = more growth; hit rate 0.4% among 270,000; calls by dose curve; note: potency is the fitted concentration of half-maximal effect; actives are rising curves; nearly all actives have a fitted effect of over 50% in size
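OD600 was taken as the measure of yeast growth restored by compound in an NS1-expressing S. cerevisiae strain. Cells had been washed out of glucose medium and diluted 1:100 into galactose -URA medium, pH 6.0.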
Shiga inhibitor – A qHTS for Small Molecule Inhibitors of Shiga Toxin; Vero cells, Shiga toxin protein synthesis inhibition reporter; inhibition, % at 38.7 µM; hit rate 9.2% among 290,000; AID 2315, 2010; in the data active = inhibition mostly above about 28%, no sharp cut-off; inactive = mostly below about 43%; note: 0% is about no effect
Pf growth 96h – Primary qHTS for delayed death inhibitors of the malarial parasite plastid, 96 hour incubation; P. falciparum luciferase reporter growth, 96 h; hit rate 6.9% among 320,000; AID 504834, 2011; Potency, µM (highest dose often 28.7 µM), inactives show at the highest dose activity change, negative = inhibition, hits mostly inhibitors; note: potency is the fitted concentration of half-maximal effect; % is set by controls: 0 for no effect and ±100 for the full control effect
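Luminescence readout: decreased luciferase signal marks inhibited growth of reporter-expressing P. falciparum in infected red cells (2% hematocrit, 0.05% parasitemia final), exposed to compound two generations (96 h, 37 C, 5% CO2).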
SARS PLP yeast – qHTS of Yeast-based Assay for SARS-CoV PLP; AID 485353, 2010; Potency, µM (titrated, usually from 32.9 µM), for the others: top-dose activity, positive = growth rescue, most hits filed as activators; hit rate 0.19% among 330,000; S. cerevisiae expressing SARS-CoV PLpro, growth rescue; calls by dose curve; note: potency is the fitted concentration of half-maximal effect; 0% is about no effect; nearly all actives have a fitted effect of over 55% in size
CHX counter – Cycloheximide Counterscreen for Small Molecule Inhibitors of Shiga Toxin | hit rate 12% among 300,000 | max response, % | AID 2314, 2010 | cell reporter, cycloheximide protein synthesis inhibition counterscreen; in the data active = max response mostly above about 13%, no sharp cut-off; inactive = mostly below about 14%; note: read at 38.3 µM for the half of the compounds with a filed dose; 0% is about no effect
Pf growth 48h – Primary qHTS for delayed death inhibitors of the malarial parasite plastid, 48 hour incubation; P. falciparum luciferase growth in erythrocytes, 48 h; Potency, µM (titrated, usually from 28.7 µM), inactives show at the highest dose activity change, negative = inhibition, actives largely listed as inhibitors; hit rate 5.9% among 310,000; AID 504832, 2011; note: potency is the fitted concentration of half-maximal effect; % is set by controls: 0 for no effect and ±100 for the full control effect
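Luciferase-expressing P. falciparum in infected erythrocytes (2% hematocrit, 0.1% parasitemia final) in RPMI 1640/0.5% Albumax were exposed to compound for 48 hours at 37 C, 5% CO2; growth read as luminescence.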
Active calls of the source: *; i = inactive; ? = inconclusive; nt = no result given; [ ] = remark or other dose. A selection: hits, their analogues and other compounds. The true share with any hit is near 21%. Unless noted, calls come from the whole dose curve; as a rule, active = well fitted inhibition curve with a large enough effect; inconclusive = small, poorly fitted or top-dose-only effect, or another doubt; inactive = no such curve, though single readings can be large or run the other way.

SMILES | NS1 inh | Shiga inhibitor | Pf growth 96h | SARS PLP yeast | CHX counter | Pf growth 48h
CC(=O)[C@@H]1[C@@H]2C(=O)N(C3CCCCC3)C(=O)[C@@H]2C2c3ccccc3C=CN21 (some centres not stated) | ? | 19 | ? | -2% | 9 | ?
C=CCN=Cc1sc2ccc(OCC)cc2c1O | -3% | 153* | 78% | -15% | 51* | 120%
CCOc1ccc(N=Nc2c(=O)[nH]n3c(C)cc(C)nc23)cc1 | -13% | -4 | -5% | -27% | -3 | 5%
CC1CCN(CCC(=O)N2CCCc3c2c(=O)oc2ccc(O)cc32)CC1 | -6% | -4 | -5% | 0% | -4 | ?
O=C(NC(=S)Nc1nc(-c2ccccc2)cs1)c1cccnc1 | nt | 1 | 12µM* | -2% | 7 | -23%
COc1cccc(NC(=O)CCC(=O)Nc2cccc(OC)c2)c1 | 17% | 19 | 5% | 14% | -2 | 13%
CCOC(=O)N1CCc2c(sc3ncn(C)c(=O)c23)C1 | -2% | 10 | ? | -6% | 2 | -4%
CCC(=O)Nc1cc(C(=O)OC(C(=O)c2ccc(C)c(C)c2)c2ccccc2)ccc1C (configuration not stated) | 4% | -18 | 1.7µM* | -29% | 3 | 12µM*
COc1ccccc1CCNC(=O)CSc1nc(-c2ccco2)cc(C(F)(F)F)n1 | 1% | -6 | ? | ? | 8 | nt
CCOc1ccc(C(O)C(CN2CCOCC2)c2ccccc2)cc1 (configuration not stated) | ? | -13 | 10µM* | -2% | 23 | ?
O=C(CSc1nnc2ccccn12)c1ccc2c(c1)OCCO2 | -3% | 37* | 44% | 2% | 25* | 143%
COCCN1CN=C(Nc2nc3ccccc3o2)NC1 | 8% | 35 | 3% | 5% | 27* | 21%
O=C(CN1C(=O)NC(Cc2ccccc2)C1=O)Nc1ccc(OC(F)F)cc1 (configuration not stated) | nt | nt | 13µM* | -9% | nt | 7%
Cc1cnc(C(=O)OCC(=O)Nc2cc(S(=O)(=O)N3CCOCC3)ccc2Cl)cn1 | nt | nt | nt | 3% | nt | nt
O=C(CSc1n[nH]c(=O)[nH]c1=O)Nc1ccc2c(c1)C(=O)c1ccccc1C2=O | 8% | 68* | 26% | -1% | 27* | 43%
COc1cccc(OC)c1C(=O)NC(=S)Nc1ccc2c(c1)OCCO2 | -6% | 42* | ? | -2% | 34* | 4.1µM*
Cc1cc(Cl)ccc1NC(=O)C1CCCN1C(=O)c1cccs1 (configuration not stated) | 4% | 3 | 27% | 0% | -2 | -2%
CCCCNC(=O)Nc1nc2ccccc2s1 | nt | 71* | 227% | -2% | 57 | i
COC(=O)Cc1cc(OC)c(OC)cc1S(=O)(=O)N(C)C | 6% | -17 | 11% | -3% | -6 | -5%
Cc1cccc(OCC(=O)NCCCNC(=O)c2ccco2)c1 | 26% | -13 | -16% | 8% | 2 | -28%
CCOC(=O)c1ccc(NC(=O)C2CC2)cc1 | -60% | 72* | ? | -3% | 22* | 64%
COc1ccc(C2=NN(C(=O)CCC(=O)O)C(c3ccccc3)C2)cc1 (configuration not stated) | 5% | 5 | ? | 1% | 9 | 6%
O=C(O)c1cccc(-c2ccc(/C=N/Nc3ccc([N+](=O)[O-])cc3)o2)c1 | 2% | 54 | 4% | 0% | 17* | -18%
COCCn1c(SCC(=O)N2CCC(C)CC2)nc2c([nH]c3ccccc32)c1=O | 12% | 5 | ? | -5% | 8 | ?
C(=N\Nc1nc2ccccc2[nH]1)/c1cccc2cccnc12 | -53% | 79* | 1.7µM* | -4% | 47* | 1.7µM*
SMILES | NS1 inh | Shiga inhibitor | Pf growth 96h | SARS PLP yeast | CHX counter | Pf growth 48h
O=C(NC(=S)Nc1nc(-c2ccccc2)cs1)c1cncc(Br)c1 | -4% | 31 | ? | 19% | 0 | ?
COc1cccc(CNC(=O)N[C@@H](CC(C)C)C(=O)O)c1 | 8% | -13 | -14% | -3% | -7 | nt
CC(C)(CNC(=O)c1sc2cc(Cl)ccc2c1Cl)N1CCOCC1 | nt | nt | ? | -5% | nt | ?
COc1ccccc1-c1sc2cc3c(cc2c1C#CC1(O)CCCCC1)OCO3 | nt | nt | 4.7µM* | -1% | nt | ?
CC(C)(O)C#Cc1ccc(C(=O)N2CCN(c3ccc(Cl)cc3)CC2)cc1 | nt | 2 | 6.6µM* | 3% | -3 | 9%
COc1cc(NC(=S)NC(=O)c2ccccc2C)ccc1NC(=O)c1cccs1 | 14% | 6 | -29% | -2% | -1 | ?
CC(C)(C)c1ccc(/C=N/N2CCN(c3ccccn3)CC2)cc1 | -5% | 21 | 13% | 0% | 9 | ?
COC(=O)C(NC(=O)c1ccccc1C(=O)O)c1ccc2ccccc2c1 (configuration not stated) | 4% | -14 | -6% | 0% | -1 | 36%
CCSc1nnc(C)c2ccccc12 | 1% | -16 | ? | -2% | -5 | 49%
O=C(CSc1nnc(CCCN2C(=O)c3cccc4cccc(c34)C2=O)n1-c1ccccc1)N1CCCCC1 | -5% | -4 | ? | 4% | -4 | 12µM*
Cc1ccccc1NC(=O)NCCCN1CCCC1 | 1% | -9 | 2.3µM* | -2% | -4 | nt
CCC(C(=O)O)P(=O)(c1ccc(Cl)cc1)c1ccc(Cl)cc1 (configuration not stated) | 3% | -4 | -24% | 1% | -5 | 2%
COc1cccc(C(=O)OCC(=O)c2ccc(Br)s2)c1 | -11% | 88* | ? | -5% | 53* | 25%
Cc1c(C(=O)OCC(=O)N2c3ccccc3CC2C)oc2ccccc12 (configuration not stated) | -26% | 11 | ? | -1% | -2 | 3%
Cc1ccccc1CN1CCN(CC(=O)NCc2ccccc2)CC1 | 1% | -9 | -12% | 6% | -1 | -1%
CCC(=O)N1CCN(c2ccccc2NC(=S)NC(=O)c2cccc([N+](=O)[O-])c2)CC1 | nt | -5 | -3% | 0% | -4 | -6%
CN(C)C(=O)COc1ccc(Oc2ccccc2)cc1 | nt | 41* | 23% | 0% | 31* | 0%
CCOC(=O)c1c(CN2CCN(c3ccccc3)CC2)oc2cc(Br)c(O)cc12 | 2% | 3 | ? | 4% | -2 | 1.7µM*
CC1(C)CC(=O)c2sc(NC(=O)C(C)(C)C)nc2C1 | 2% | 92* | 34% | 1% | 40* | 95%
CC1OC(OCC2OC(Oc3cc(O)c4c(c3)OC(c3ccc(O)cc3)CC4=O)C(O)C(O)C2O)C(O)C(O)C1O (configuration not stated) | nt | 14 | nt | nt | -7 | nt
O=c1[nH]c(C2CCN(S(=O)(=O)c3ccccc3C(F)(F)F)CC2)nc2c1nnn2Cc1ccccc1 | 13% | 1 | 2.6µM* | -3% | -5 | 5.9µM*
CC(C)c1ccc(NC(=S)NN(c2ccccc2)c2ccccc2)cc1 | 1% | 13 | ? | -12% | 5 | ?
Cn1cc([C@@H]2C[C@H]3CN(C4CCCC4)C(=O)[C@]34CCCN24)c(-c2ccccc2)n1 | 4% | -23 | 5% | -1% | -2 | 5.2µM*
CN1CCc2sc(NC(=O)Cc3ccccc3)c(C(=O)Nc3ccc(Cl)cc3)c2C1 | nt | 4 | nt | nt | -3 | nt
COc1cc(N2CCCC2)c(OC)cc1/C=C(/C#N)c1ccc(F)cc1 | 2% | 12 | -26% | -6% | -1 | 10µM*
